According to PubChem BioAssay (Tox21):
Inconclusive results are not listed. The source made the active and inactive calls. Unless noted, calls follow the shape of the dose curve; as a rule, active = well fitted curve in the direction sought with a large enough effect in the repeat runs; inconclusive = weak or mixed curves; inactive = no such curve, though single readings can be large; an effect the other way counts as inactive or inconclusive.

Key:
[1] = A CellTox Green Cytotoxicity Assay to monitor cytotoxicity in HepG2 cells - 0 hour (AID 1224882); also: nearly all actives have a fitted effect of over 35% in size
Summary of the method: (§1)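 Measurements at 0, 8, 16, 24, 32 and 40 h of treatment captured CellTox Green fluorescence in HepG2 cells that had been co-plated with reagent and preincubated 5 h at 37 C/5% CO2.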

[2] = A CellTox Green Cytotoxicity Assay to monitor cytotoxicity in HepG2 cells - 32 hour (AID 1224883); also: nearly all actives have a fitted effect of over 50% in size
Summary of the method: as §1

[3] = A CellTox Green Cytotoxicity Assay to monitor cytotoxicity in HEK293 cells - 8 hour (AID 1224884); also: nearly all actives have a fitted effect of over 35% in size
Summary of the method: (§2)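 Tox21 screen in HEK293: membrane-impermeant cyanine dye fluoresces on binding dead-cell DNA; compound pinned 5 h post-seeding, plates held at 37 C, signal read repeatedly through 40 h.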

[4] = qHTS RealTime-Glo MT Cell Viability Assay in HepG2 cells - 16 hour (AID 1224885); also: nearly all actives have a fitted effect of over 50% in size
Summary of the method: (§3)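 HepG2 suspension premixed with RealTime-Glo reagents is plated at 600 cells per well and left 5 h at 37 C/5% CO2. Compounds in DMSO then go in, and bioluminescence reflecting viable cell number is recorded over 40 h.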

[5] = qHTS RealTime-Glo MT Cell Viability Assay in HEK293 cells - 24 hour (AID 1224886); also: top concentration of the series differs between compounds; nearly all actives have a fitted effect of over 50% in size
Summary of the method: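 Reads taken at 0, 8, 16, 24, 32 and 40 h from the same wells. HEK293 cells (600/well) carried RealTime-Glo reagents from seeding, with compound added after a 5 h settle at 37 C.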

[6] = qHTS RealTime-Glo MT Cell Viability Assay in HEK293 cells - 8 hour (AID 1224887); also: top concentration of the series differs between compounds; nearly all actives have a fitted effect of over 50% in size
Summary of the method: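 HEK293 + NanoLuc + prosubstrate, 600 cells/well; 5 h, 37 C/5% CO2; compound 23 nL in DMSO by pintool; 37 C; luminescence read at 0, 8, 16, 24, 32 and 40 h time points.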

[7] = A CellTox Green Cytotoxicity Assay to monitor cytotoxicity in HEK293 cells - 16 hour (AID 1224888); also: nearly all actives have a fitted effect of over 35% in size
Summary of the method: as §2

[8] = qHTS RealTime-Glo MT Cell Viability Assay in HepG2 cells - 0 hour (AID 1224889); also: nearly all actives have a fitted effect of over 50% in size
Summary of the method: as §3

[9] = A CellTox Green Cytotoxicity Assay to monitor cytotoxicity in HepG2 cells - 8 hour (AID 1224890); also: nearly all actives have a fitted effect of over 45% in size
Summary of the method: as §1

[10] = qHTS assay to identify small molecule antagonists of the estrogen receptor alpha (ER-alpha) signaling pathway using the BG1 cell line in the presence of 0.1 nM 17-beta-estradiol - cell viability counter screen (AID 1259241); also: nearly all actives have a fitted effect of over 40% in size
Summary of the method: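 Viability in VM7Luc4E2 cells after 22 hr compound exposure under 0.1 nM 17beta-estradiol stimulation, by CellTiter-Fluor.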

[11] = qHTS assay to identify small molecule antagonists of the androgen receptor (AR) signaling pathway using the MDA cell line in the presence of 0.5 nM R1881 - cell viability counter screen (AID 1259242); also: nearly all actives have a fitted effect of over 45% in size
Summary of the method: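 Concentration-response screen of compounds for toxicity in MDA-kb2 reporter cells: 16 hr at 37C with 0.5 nM R1881, endpoint live-cell protease fluorescence measured in the reporter wells.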

[12] = target: Androgen receptor (Homo sapiens) (UniProt P10275); assay: qHTS assay to identify small molecule antagonists of the androgen receptor (AR) signaling pathway using the MDA cell line in the presence of 0.5 nM R1881 (AID 1259243); also: nearly all actives have a fitted effect of over 50% in size
Summary of the method: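 With R1881 held at 0.5 nM (final), compound effects on MMTV-luciferase expression in MDA-kb2 cells were scored by luminescence after a 16 hr, 37C incubation.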

[13] = qHTS assay to identify small molecule HDAC inhibitors (AID 1259364);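 also: wild-type HCT-116 cells with endogenous class I/II HDAC activity; top concentration of the series differs between compounds; nearly all actives have a fitted effect of over 45% in size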
Summary of the method: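 Screening used wild-type human colon HCT-116 cells incubated overnight, dosed with compounds for 2 hours, and assayed with a homogeneous luminogenic HDAC I/II reagent for 30 minutes at room temperature.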

[14] = qHTS assay to identify small molecule HDAC inhibitors - cell viability counter screen (AID 1259365)
Summary of the method: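 Cytotoxicity was gauged in wild-type HCT-116 cells after a brief 2hr treatment with DMSO-dissolved compounds at 37C and 5% CO2, using CellTiter-Glo luminescence developed for 30min at room temperature.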

[15] = qHTS assay to identify small molecule agonists of the sonic hedgehog signaling (Shh) pathway - cell viability counter screen (AID 1259366); also: nearly all actives have a fitted effect of over 50% in size
Summary of the method: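 Stable Gli1-Luc NIH/3T3 clone, 2,000 cells/well. Compound exposure 24hr at 37C. Read-out: CellTiter-Fluor fluorescence.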

[16] = qHTS assay to identify small molecule antagonists of the sonic hedgehog signaling (Shh) pathway - cell viability counter screen (AID 1259367); also: nearly all actives have a fitted effect of over 55% in size
Summary of the method: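 Fluorescence read-out (CellTiter-Fluor, 1 hr at 37C) taken after 23 hr compound treatment of 3T3 Gli1-Luc cells stimulated with conditioned medium. Cells were seeded at 2,000 per well and pre-incubated 4 hr.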

[17] = qHTS assay to identify small molecule agonists of the sonic hedgehog signaling (Shh) pathway (AID 1259368; calls by dose curve;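 also: NIH/3T3-derived 3T3Gli1-Luc cells carrying a stable Gli1-driven firefly luciferase reporter; series mostly up to about 92 µM; nearly all actives have a fitted effect of over 15% in size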)
Summary of the method: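 Hedgehog pathway agonism scored by increased firefly luciferase luminescence in 3T3Gli1-Luc cells treated 24 hr at 37 C; detection used a 30 min room-temperature reagent incubation.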

[18] = qHTS assay to identify small molecule antagonists of the sonic hedgehog signaling (Shh) pathway (AID 1259369; calls by dose curve; also: nearly all actives have a fitted effect of over 45% in size)
Summary of the method: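 NIH/3T3 stable Gli1-Luc clone, 2,000 cells/well, 4hr settle; cpd + conditioned medium 24hr; Luc reagent 30min RT; luminescence.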

[19] = target: Estrogen receptor (Homo sapiens) (UniProt P03372); assay: qHTS assay to identify small molecule antagonists of the estrogen receptor alpha (ER-alpha) signaling pathway using the BG1 cell line in the presence of 0.1 nM 17-beta-estradiol (AID 1259244); also: nearly all actives have a fitted effect of over 50% in size
Summary of the method: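 Compounds were tested against 0.1 nM (final) 17beta-estradiol in VM7Luc4E2 cells, which express full-length ER-alpha and an ERE-luciferase reporter; luminescence was recorded following 22 h exposure.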

[20] = qHTS assay to identify small molecule phospholipidosis (PLD) inducers (AID 1259344; active = well fitted curve in the direction sought with a large enough effect; an effect the other way counts as inactive or inconclusive)
Summary of the method: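 Read-out is LipidTOX Red fluorescence (ex 595/em 615) imaged in HepG2 cells after 24 h compound exposure at 37 C, with Hoechst nuclear counterstain (ex 352/em 461) allowing per-cell normalisation.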
% is scaled to controls: 0 for no effect and ±100 for the full control effect.

Androgen receptor (Homo sapiens), sequence (P10275 whole entry, looked up): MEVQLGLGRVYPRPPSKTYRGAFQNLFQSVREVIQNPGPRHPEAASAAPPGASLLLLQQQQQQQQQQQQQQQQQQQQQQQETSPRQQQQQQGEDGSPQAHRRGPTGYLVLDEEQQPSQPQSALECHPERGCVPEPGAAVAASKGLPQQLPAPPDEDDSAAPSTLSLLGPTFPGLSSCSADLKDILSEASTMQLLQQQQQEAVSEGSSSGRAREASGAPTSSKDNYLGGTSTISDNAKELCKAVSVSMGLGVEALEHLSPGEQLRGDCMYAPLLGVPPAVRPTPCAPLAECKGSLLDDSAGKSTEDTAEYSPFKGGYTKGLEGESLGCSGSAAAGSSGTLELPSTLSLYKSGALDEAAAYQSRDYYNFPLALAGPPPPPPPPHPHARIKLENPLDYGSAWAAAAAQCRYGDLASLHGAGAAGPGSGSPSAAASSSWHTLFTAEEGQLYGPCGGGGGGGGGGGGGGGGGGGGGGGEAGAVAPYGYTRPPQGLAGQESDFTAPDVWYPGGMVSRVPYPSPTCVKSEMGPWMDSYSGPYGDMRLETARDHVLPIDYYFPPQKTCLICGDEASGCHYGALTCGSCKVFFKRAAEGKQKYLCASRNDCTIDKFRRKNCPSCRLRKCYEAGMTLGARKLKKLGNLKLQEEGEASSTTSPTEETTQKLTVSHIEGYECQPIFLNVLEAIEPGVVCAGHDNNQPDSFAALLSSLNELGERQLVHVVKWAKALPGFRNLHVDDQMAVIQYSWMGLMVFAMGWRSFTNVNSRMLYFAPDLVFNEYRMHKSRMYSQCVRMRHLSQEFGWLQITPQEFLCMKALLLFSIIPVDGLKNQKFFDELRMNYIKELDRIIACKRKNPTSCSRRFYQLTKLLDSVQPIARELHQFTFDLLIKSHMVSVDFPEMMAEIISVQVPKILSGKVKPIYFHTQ
Estrogen receptor (Homo sapiens), sequence (P03372 whole entry, looked up): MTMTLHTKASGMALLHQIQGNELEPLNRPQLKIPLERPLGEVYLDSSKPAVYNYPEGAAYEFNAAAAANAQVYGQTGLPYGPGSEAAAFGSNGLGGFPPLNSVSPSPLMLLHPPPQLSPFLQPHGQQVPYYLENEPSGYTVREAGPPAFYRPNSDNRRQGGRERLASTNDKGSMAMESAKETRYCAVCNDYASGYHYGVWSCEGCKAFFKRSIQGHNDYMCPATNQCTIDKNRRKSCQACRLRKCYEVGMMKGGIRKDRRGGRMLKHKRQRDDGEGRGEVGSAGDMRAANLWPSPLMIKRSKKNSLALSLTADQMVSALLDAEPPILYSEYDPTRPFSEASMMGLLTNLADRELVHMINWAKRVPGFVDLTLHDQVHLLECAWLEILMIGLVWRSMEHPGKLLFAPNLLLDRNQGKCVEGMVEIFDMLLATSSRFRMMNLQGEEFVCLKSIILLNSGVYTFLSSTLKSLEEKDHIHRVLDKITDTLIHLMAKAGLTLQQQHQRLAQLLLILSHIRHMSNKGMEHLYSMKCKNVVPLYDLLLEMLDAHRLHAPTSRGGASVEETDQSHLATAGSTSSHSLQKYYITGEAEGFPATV

CC(C)C1CCC(O)CC1 (configuration not stated)
inactive: Potency [1] | Potency [2] | outcome [3] | outcome [4] | Potency [5] | Potency [6] | outcome [7] | Potency [8] | outcome [9] | outcome [10] | outcome [11] | Potency [12] | Potency [13] | outcome [14] | Potency [15] | Potency [16] | outcome [17] | Potency [18]

CCOC(=O)COc1cc(-n2ncc(C(F)(F)F)c(C)c2=O)c(F)cc1Cl
inactive: Potency [1] | Potency [2] | outcome [3] | outcome [4] | Potency [5] | Potency [6] | outcome [7] | Potency [8] | outcome [9] | outcome [10] | outcome [11] | Potency [12] | outcome [19] | outcome [14] | Potency [15] | Potency [16] | outcome [17]

Cc1ccc(-c2ncc(Cl)cc2-c2ccc(S(C)(=O)=O)cc2)cn1
inactive: Potency [1] | Potency [2] | outcome [3] | outcome [4] | Potency [5] | Potency [6] | outcome [7] | Potency [8] | outcome [9] | outcome [10] | outcome [11] | Potency [12] | outcome [19] | outcome [20] | Potency [13] | outcome [14] | Potency [15] | Potency [16] | outcome [17] | Potency [18]

O=C(CO)[C@@H](O)[C@H](O)[C@H](O)CO
inactive: Potency [1] | Potency [2] | outcome [3] | outcome [4] | Potency [5] | Potency [6] | outcome [7] | Potency [8] | outcome [9] | outcome [10] | outcome [11] | outcome [19] | outcome [20] | Potency [13] | outcome [14] | Potency [15] | Potency [16] | outcome [17]

CCOc1c(N2CCOCC2)cnn(C)c1=O
inactive: Potency [1] | Potency [2] | outcome [3] | outcome [4] | Potency [5] | Potency [6] | outcome [7] | Potency [8] | outcome [9] | outcome [10] | outcome [11] | Potency [12] | outcome [19] | Potency [13] | outcome [14] | Potency [15] | Potency [16] | outcome [17]

CN1[C@@H]2CC[C@H]1CC(OC(=O)C(O)c1ccccc1)C2 (some centres not stated)
inactive: Potency [1] | Potency [2] | outcome [3] | outcome [4] | Potency [5] | Potency [6] | outcome [7] | Potency [8] | outcome [9] | outcome [10] | outcome [11] | outcome [19] | outcome [20] | outcome [14] | Potency [16] | outcome [17] | Potency [18]

O=S(=O)(O)c1cc(O)c(O)c(S(=O)(=O)O)c1
inactive: Potency [1] | Potency [2] | outcome [3] | outcome [4] | Potency [5] | Potency [6] | outcome [7] | Potency [8] | outcome [9] | outcome [10] | outcome [11] | Potency [12] | outcome [19] | outcome [14] | Potency [15] | Potency [16] | outcome [17] | Potency [18]

N[C@@H](CCC(=O)O)C(=O)O
inactive: Potency [1] | Potency [2] | outcome [3] | outcome [4] | Potency [5] | Potency [6] | outcome [7] | Potency [8] | outcome [9] | outcome [10] | outcome [11] | outcome [19] | outcome [20] | outcome [14] | Potency [15] | Potency [16] | outcome [17] | Potency [18]

COc1ccnc(CS(=O)c2nc3cc(OC(F)F)ccc3[nH]2)c1OC (configuration not stated)
inactive: Potency [1] | Potency [2] | outcome [3] | outcome [4] | Potency [5] | Potency [6] | outcome [7] | Potency [8] | outcome [9] | outcome [10] | outcome [11] | outcome [19] | Potency [13] | outcome [14] | Potency [15] | Potency [16] | outcome [17]

CCCCS(=O)(=O)N[C@@H](Cc1ccc(OCCCCC2CCNCC2)cc1)C(=O)O
inactive: Potency [1] | Potency [2] | outcome [3] | outcome [4] | Potency [5] | Potency [6] | outcome [7] | Potency [8] | outcome [9] | outcome [10] | outcome [11] | Potency [12] | PLD induction [20] -2.88% [at 1.53 µM] | Potency [13] | outcome [14] | Potency [15] | Potency [16] | outcome [17] | Potency [18]

CCCOC(=O)CC
inactive: Potency [1] | Potency [2] | outcome [3] | outcome [4] | Potency [5] | Potency [6] | outcome [7] | Potency [8] | outcome [9] | outcome [10] | outcome [11] | Potency [12] | outcome [14] | Potency [15] | Potency [16] | outcome [17]

CCCCCCCCCCOc1cc2c(=O)c(C(=O)OCC)c[nH]c2cc1OCC
inactive: cytotoxicity [1] 9.56% [at 6.97 µM] | cytotoxicity increase [2] -9.18% [at 6.97 µM] | cytotoxicity increase [3] 2.19% [at 6.97 µM] | activity change, negative = cytotoxic [4] 4.28% [at 6.97 µM] | activity change, negative = cytotoxicity [5] 3.7% [at 6.97 µM] | activity change, negative = cytotoxicity [6] 3.87% [at 6.97 µM] | activity change [7] 0.406% [at 6.97 µM] | activity change, negative = cytotoxicity [8] 9.73% [at 6.97 µM] | cytotoxicity increase [9] -1.8% [at 6.97 µM] | activity change, negative = cytotoxicity [10] 4.33% [at 8.39 µM] | viability change, negative = cytotoxic [11] 2.82% [at 8.39 µM] | outcome [20] | activity change, negative = inhibition [13] 0.14% [at 8.39 µM] | activity change, negative = cytotoxicity [14] 9.44% [at 8.39 µM] | viability change, negative = cytotoxic [15] 2.95% [at 8.39 µM] | viability change, negative = cytotoxic [16] 5.79% [at 8.39 µM] | activity change [17] -0.042% [at 8.39 µM]

Nc1ccn([C@@H]2O[C@H](CO)[C@@H](O)[C@@H]2O)c(=O)n1
inactive: Potency [1] | Potency [2] | outcome [3] | outcome [4] | Potency [5] | Potency [6] | outcome [7] | Potency [8] | outcome [9] | outcome [10] | outcome [11] | outcome [19] | Potency [13] | outcome [14] | Potency [16] | outcome [17]

CC(C)C[C@@H](N)C(=O)O
inactive: cytotoxicity [1] -9.4% [at 15.8 µM] | cytotoxicity increase [2] -8.17% [at 15.8 µM] | cytotoxicity increase [3] -0.255% [at 15.8 µM] | activity change, negative = cytotoxic [4] 2.37% [at 15.8 µM] | activity change, negative = cytotoxicity [5] 1.4% [at 15.8 µM] | activity change, negative = cytotoxicity [6] 7.72% [at 15.8 µM] | activity change [7] 1.15% [at 15.8 µM] | activity change, negative = cytotoxicity [8] 0.397% [at 15.8 µM] | cytotoxicity increase [9] -17.7% [at 15.8 µM] | activity change, negative = cytotoxicity [10] -0.157% [at 19 µM] | viability change, negative = cytotoxic [11] -2.1% [at 19 µM] | outcome [20] | activity change, negative = inhibition [13] 7.66% [at 19 µM] | activity change, negative = cytotoxicity [14] -1.99% [at 19 µM] | viability change, negative = cytotoxic [15] -2.88% [at 19 µM] | viability change, negative = cytotoxic [16] 1.81% [at 19 µM] | activity change [17] -0.808% [at 18.9 µM] | activity change, negative = inhibition [18] 18.9% [at 19 µM]
